12-LOX inh: inhibitors of human 12S-lipoxygenase ALOX12 | P18054 | purified 12hLO, xylenol orange hydroperoxide absorbance | Potency, µM (doses to about 108 µM), hits mostly inhibitors | hit rate 1.1% among 580,000 | AID 1671190
Target sequence (P18054 whole entry, looked up): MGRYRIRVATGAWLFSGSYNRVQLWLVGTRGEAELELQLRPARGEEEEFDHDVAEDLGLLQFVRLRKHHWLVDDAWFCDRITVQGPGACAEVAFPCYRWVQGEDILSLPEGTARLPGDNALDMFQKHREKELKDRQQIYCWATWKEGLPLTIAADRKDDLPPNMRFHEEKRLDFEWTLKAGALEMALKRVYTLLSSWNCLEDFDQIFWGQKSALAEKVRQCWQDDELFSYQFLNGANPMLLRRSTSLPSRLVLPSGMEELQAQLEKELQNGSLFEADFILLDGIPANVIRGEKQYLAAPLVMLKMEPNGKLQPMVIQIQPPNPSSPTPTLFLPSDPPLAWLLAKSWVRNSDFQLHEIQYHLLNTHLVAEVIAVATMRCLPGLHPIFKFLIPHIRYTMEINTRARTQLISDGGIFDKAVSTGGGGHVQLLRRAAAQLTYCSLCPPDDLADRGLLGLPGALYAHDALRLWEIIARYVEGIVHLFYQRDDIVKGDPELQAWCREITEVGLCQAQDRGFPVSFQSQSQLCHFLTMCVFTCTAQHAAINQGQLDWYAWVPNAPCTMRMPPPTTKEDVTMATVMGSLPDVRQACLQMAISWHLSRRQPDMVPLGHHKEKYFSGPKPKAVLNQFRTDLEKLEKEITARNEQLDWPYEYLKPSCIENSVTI
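Purified human 12hLO (150 nM final) in 25 mM Hepes, 0.01% Triton X-100, pH 7.0 was preincubated 15 min at room temperature with compound. Then 40 uM arachidonic acid was added, 30 min. Hydroperoxide was read by Fe-XO absorbance ratio 573/405 nm.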
Sfp inh: blocks B. subtilis Sfp PPTase activity; Q9F4F7; Biochemical Sfp PPTase activity, qHTS; Potency, µM, most hits filed as inhibitors; hit rate 3.5% among 310,000; AID 1490;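 also: the enzyme is Sfp with the accession as filed and its product quenches rhodamine fluorescence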
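Reaction rates are the 30-min fluorescence difference (ex 525, em 598 nm) in wells containing 15 nM Sfp, 5 uM rhodamine-CoA and 12.5 uM BHQ-2-YbbR at pH 7.6 with 10 mM MgCl2.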
G9a inh: blocks human histone lysine methyltransferase G9a | Potency, µM (titrated, usually from 102 µM), actives largely listed as inhibitors | Q96KQ7 | G9a H3K9 monomethylation, AlphaScreen, 2 h | hit rate 8.8% among 350,000; also: nearly all actives have a fitted effect of over 75% in size
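Quantitative HTS format: methyltransferase activity on a biotin-tagged H3K9 peptide is measured by AlphaScreen, using a rabbit anti-monomethyl-H3K9 antibody with streptavidin donor and anti-IgG acceptor beads. Final levels are 20 nM enzyme, 500 nM peptide, 20 uM SAM; 2 h RT.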
GRP78 ERSR act: induces the endoplasmic reticulum stress response in human glioma cells; hit rate 0.02% among 420,000; U87-MG GRP78 promoter luciferase reporter, 16 h; AID 602332; Potency, µM, actives largely listed as activators; also: series mostly up to about 76 µM; nearly all actives have a fitted effect of over 35% in size
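ERSR induction read as luciferase luminescence (Bright-Glo, 10 min at room temperature) in stably transfected human U87-MG glioma cells exposed to compounds for 16 h, using GRP78 as sensor.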
VDR inh: inhibitors of human vitamin D receptor | VDR-SRC2-3 peptide fluorescence polarization, 2 h | Potency, µM, hits mostly inhibitors | hit rate 0.93% among 400,000
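Compounds are added to VDR with labelled SRC2-3 coactivator peptide and held 2 h at room temperature. Inhibition of the VDR–peptide interaction is then read as a change in fluorescence polarization.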
Each line names hits and unclear results; the compound was inactive in the other large screens; ! = not active in a repeat. Only a selection was taken, and hits are over-represented in it overall. Calls follow the shape of the dose curve; as a rule, active = well fitted curve in the direction sought with a large enough effect; inconclusive = small, poorly fitted or top-dose-only effect, or another doubt; inactive = no such curve, though single readings can be large; an effect the other way counts as inactive or inconclusive.

O=[N+]([O-])c1cccc(OCCCN2CCC(Cc3ccccc3)CC2)c1	12-LOX inh 0.5µM (no result: Sfp inh, G9a inh)
CCOC(=O)C1=C(C)NC2=C(C(=O)c3ccccc32)C1c1ccc(OCc2ccccc2)cc1 (stereo unspecified)	none (no result: Sfp inh, G9a inh, GRP78 ERSR act, VDR inh)
CN1CCc2c(sc(/N=C/c3cccs3)c2C(N)=O)C1	G9a inh inconclusive, VDR inh 32µM (no result: 12-LOX inh)
Cc1[nH]c(SCC(=O)Nc2cccc(S(=O)(=O)N3CCCC3)c2)nc1Cc1ccccc1	none (no result: Sfp inh, G9a inh, GRP78 ERSR act, VDR inh)
COc1cccc(Oc2cc(NN3CCCCC3)c([N+](=O)[O-])cc2[N+](=O)[O-])c1OC	12-LOX inh inconclusive, G9a inh 40µM
O=C(NCCNCc1ccccc1)c1ccco1	12-LOX inh 28µM (no result: Sfp inh, G9a inh)
CC(NC(=O)c1ccc(Br)cc1)c1ccccc1 (stereo unspecified)	none
CCOC(=O)C1CCN(CC(=O)Nc2cc(S(=O)(=O)N3CCOCC3)ccc2C)CC1	12-LOX inh inconclusive, G9a inh 22µM
O=C1OC(CN(Cc2ccccc2)Cc2ccccc2)CN1N=Cc1ccc([N+](=O)[O-])o1 (stereo unspecified)	12-LOX inh 13µM (no result: Sfp inh, G9a inh)
O=[N+]([O-])c1ccc(/C=[N+](\[O-])[C@@H]2CCCC[C@@H]2/[N+]([O-])=C/c2ccc([N+](=O)[O-])o2)o1	12-LOX inh inconclusive, Sfp inh inconclusive, G9a inh 50µM
O=C(OCCc1ccccc1)c1ccccc1	none (no result: Sfp inh, G9a inh, GRP78 ERSR act, VDR inh)
CCCCCCOc1ccc(N2C(=O)CC(N(CCc3ccc(S(N)(=O)=O)cc3)C(C)=O)C2=O)cc1 (stereo unspecified)	G9a inh inconclusive
Cc1ccc(C(=O)NCc2cccs2)cc1N	none (no result: Sfp inh, G9a inh, GRP78 ERSR act, VDR inh)
CCOC(=O)CC1(NC(=O)N2CCCCCC2c2ccc(C)s2)CCCCC1 (stereo unspecified)	none (no result: Sfp inh, G9a inh, GRP78 ERSR act, VDR inh)
COc1ccc(C(=O)ON=C2CCCCC2)cc1Br	none (no result: Sfp inh, G9a inh, GRP78 ERSR act, VDR inh)
CCN1CCN(C(=S)NCCOC)CC1	G9a inh 16µM
Cc1ccc(-n2c([S-])c(C(=O)NC(C)c3ccccc3)[n+]3ccccc23)cc1 (stereo unspecified)	12-LOX inh inconclusive, G9a inh 40µM
O=C(NCCc1ccccc1)c1ccc(-c2ccccc2C(F)(F)F)o1	12-LOX inh inconclusive, G9a inh 50µM, VDR inh inconclusive
COc1ccc(Br)cc1/C=N/N1C(=O)CSC1=S	12-LOX inh inconclusive, G9a inh 79µM
O=C(Nc1ccc(F)cc1Cl)c1nc2ccccc2nc1N1CCCC1	none (no result: Sfp inh, G9a inh, GRP78 ERSR act, VDR inh)
COC(=O)c1c(C)sc(-c2c(-c3ccc4c(c3)OCCO4)[nH]c3c2c(=O)n(C)c(=O)n3C)c1O	none (no result: Sfp inh, GRP78 ERSR act)
O=C(O)CNC/C=C/c1ccccc1	none (no result: Sfp inh, G9a inh, GRP78 ERSR act, VDR inh)
Cc1ccccc1-n1c(N)cc(=O)[nH]c1=S	none
CC(=O)C1=C(C)N(CC2CC2)C(=O)N[C@H]1c1cccs1	none (no result: 12-LOX inh)
Cc1ccc(OCC(=O)N(Cc2ccc(N(C)C)cc2)C2CCS(=O)(=O)C2)cc1 (stereo unspecified)	G9a inh 40µM
Cc1ccc(N=Cc2cc3c(cc2[N+](=O)[O-])OCO3)cc1[N+](=O)[O-]	12-LOX inh inconclusive, VDR inh inconclusive (no result: Sfp inh, G9a inh)
O=C(CSc1nnc(NC(=O)c2c(F)cccc2F)s1)NCC1CCCO1 (stereo unspecified)	G9a inh 20µM (no result: Sfp inh)
CCc1nc2ccccc2[nH]c1=O	none (no result: G9a inh)
NCCc1ccc(O)c(O)c1	12-LOX inh 2.8µM!, Sfp inh 79µM!, G9a inh 8.9µM
CCOc1ccc(-c2cn3c(n2)sc2cc(C(=O)NCCCc4ccccc4)ccc23)cc1	G9a inh 22µM (no result: Sfp inh)
CCc1ccc(-c2cc(C(=O)NCc3ccco3)c3ccccc3n2)cc1	12-LOX inh 14µM (no result: Sfp inh, G9a inh, GRP78 ERSR act, VDR inh)
COc1cccc(S(=O)(=O)N2CCC(n3cnnc3-c3ccccc3)CC2)c1	none (no result: Sfp inh, G9a inh, GRP78 ERSR act, VDR inh)
COC(=O)Nc1cc(C(=O)c2ccc(Cl)cc2Cl)c[nH]1	G9a inh 50µM (no result: 12-LOX inh)
O=C(c1ccc2c(c1)OCO2)N1CCCN(C(=O)c2ccc3c(c2)OCO3)CC1	none
Cc1cccc(C)c1NC(=O)/C(=C/c1ccco1)c1ccccc1	12-LOX inh inconclusive, Sfp inh 22µM, G9a inh 32µM
COc1cccc(OC)c1C(=O)N1CCN(Cc2ccccc2C(F)(F)F)CC1	12-LOX inh inconclusive, Sfp inh inconclusive, G9a inh inconclusive
Cc1cccc(-n2c(CCn3nc(C)c([N+](=O)[O-])c3C)n[nH]c2=S)c1	12-LOX inh inconclusive, G9a inh 0.45µM
Clc1cccc(-c2ccc(/C=N/n3cnnc3)o2)c1	none

Screens from PubChem BioAssay.
